Test [1] in a line: NCI Yeast Anticancer Drug Screen. Data for the rad50 strain (AID 155).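 Also: 0% = growth of vehicle-only cultures of the same strain.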 The conditions noted are these: S. cerevisiae rad50 strain growth inhibition, stronger effect = higher value. The procedure, abridged:
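Vehicle-treated cultures provide the reference for the growth inhibition reported for compound-exposed, repair-deficient yeast.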

Test [2] is described as follows: NCI Yeast Anticancer Drug Screen. Data for the mec2-1 strain (AID 157). The settings on record: S. cerevisiae mec2-1 strain, stronger effect = higher value. The method, boiled down: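 Readout is yeast growth inhibition, normalised to vehicle-treated controls, in the mec2-1 strain exposed to compound.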
The nature of test [3]: NCI Yeast Anticancer Drug Screen. Data for the sgs1 mgt1 strain (AID 161).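 Also: 0% = growth of cultures given vehicle only.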 The settings on record: S. cerevisiae sgs1 mgt1 strain, stronger effect = higher value. The procedure, abridged:
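This yeast growth screen uses a strain with defined DNA-repair lesions; compound-treated growth is compared with vehicle-treated growth.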

Test [4] in a line: NCI Yeast Anticancer Drug Screen. Data for the cln2 rad14 strain (AID 165).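 Also: 0% = growth equal to vehicle treated cultures.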 The settings on record: S. cerevisiae cln2 rad14 strain, stronger effect = higher value. The procedure, abridged:
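Relative to vehicle controls, growth inhibition of compound-treated cln2 rad14 yeast was recorded.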

The nature of test [5]: NCI Yeast Anticancer Drug Screen. Data for the bub3 strain (AID 167). The settings on record: S. cerevisiae bub3 mutant strain, stronger effect = higher value. The method, boiled down:
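Mutant yeast screening strain plus compound; vehicle-treated cultures serve as the 0% inhibition reference.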

A short description of test [6]: NCI Yeast Anticancer Drug Screen. Data for the mlh1 rad18 strain (AID 175). The conditions noted are these: S. cerevisiae mlh1 rad18 strain growth inhibition, stronger effect = higher value. The procedure, abridged: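 Test agents were incubated with a yeast strain of defined genotype (DNA damage repair defect). Inhibition of growth was derived by comparison with vehicle-exposed cultures.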

Where [7] appears, read: at 5.0 µM (retest, dose inferred, filed as 0.5).
Setting [8] is: at 50.0 µM (retest, dose inferred, filed as 5.0).

About 79,000 compounds went through this panel and 15% of them were active in at least one assay; those are over-represented in the sample as a whole. Values without a mark were called inactive. Active and inactive are the calls of the source. Rule as the data show it: active = growth inhibition above about 70%; inactive = the rest.

On to `O=c1[nH]c2c([N+](=O)[O-])cc(Cl)cc2nc1/C=C(\O)c1cccc2ccccc12`, for which the growth inhibition is 0% in test [1] (setting [7]); 86% (active) in test [1] (setting [8]); 77% (active) in test [1] (at 50.0 µM); 10% in test [2] (setting [7]); 75% (active) in test [2] (setting [8]); 62.2% in test [2] (at 50.0 µM). In addition, the growth inhibition in test [3] (setting [7]) was -10%; in test [3] (setting [8]) it was 81% (active); in test [3] (at 50.0 µM), 89.5% (active); in test [4] (setting [7]), -1%; in test [4] (setting [8]), 87% (active); in test [4] (at 50.0 µM), 82.4% (active). Further, the growth inhibition in test [5] (setting [7]) was -3%; in test [5] (setting [8]) it was 88% (active); in test [5] (at 50.0 µM) it was 71.5% (active); in test [6] (setting [7]), -7%; in test [6] (setting [8]), 85% (active); in test [6] (at 50.0 µM) it was 72.2% (active).

In the case of `N=C(N)c1ccc(Nc2ccc(C(=N)N)cc2)cc1`, the growth inhibition in test [1] (setting [7]) was 20%; in test [1] (setting [8]), 5%; in test [1] (at 50.0 µM), 91.2% (active); in test [2] (setting [7]), 30%; in test [2] (setting [8]), -7%; in test [2] (at 50.0 µM) it was 86.3% (active). The growth inhibition in test [3] (setting [7]) was 19%; in test [3] (setting [8]), 9%; in test [3] (at 50.0 µM), 90% (active); in test [4] (setting [7]) it was 1%; in test [4] (setting [8]), 14%; in test [4] (at 50.0 µM), 72.2% (active). Moreover, the growth inhibition is 21% in test [5] (setting [7]); 56% in test [5] (setting [8]); 97.8% (active) in test [5] (at 50.0 µM); 14% in test [6] (setting [7]); 39% in test [6] (setting [8]); 91% (active) in test [6] (at 50.0 µM).

On to `NC1=NCN(C2OC(COCc3ccccc3)C(OCc3ccccc3)C2OCc2ccccc2)C(=O)N1` (stereo not given), for which the growth inhibition was 5% in test [1] (setting [7]); 57% in test [1] (setting [8]); 66.5% in test [1] (at 50.0 µM); 8% in test [2] (setting [7]); 28% in test [2] (setting [8]); 45.6% in test [2] (at 50.0 µM). The growth inhibition was 5% in test [3] (setting [7]); 59% in test [3] (setting [8]); 99.4% (active) in test [3] (at 50.0 µM); -7% in test [4] (setting [7]); 58% in test [4] (setting [8]); 80.2% (active) in test [4] (at 50.0 µM). Moreover, the growth inhibition in test [5] (setting [7]) is -1%; in test [5] (setting [8]), 56%; in test [5] (at 50.0 µM) it was 98% (active); in test [6] (setting [7]), 1%; in test [6] (setting [8]), 86% (active); in test [6] (at 50.0 µM), 99% (active).

As for `c1ccc([P+](Cc2ccc(C[P+](c3ccccc3)(c3ccccc3)c3ccccc3)s2)(c2ccccc2)c2ccccc2)cc1`, the growth inhibition in test [1] (setting [7]) was 35%; in test [1] (setting [8]), 90% (active); in test [1] (at 50.0 µM) it was 80% (active); in test [2] (setting [7]), 33%; in test [2] (setting [8]), 96% (active); in test [2] (at 50.0 µM) it was 80.3% (active). In addition, the growth inhibition in test [3] (setting [7]) is 37%; in test [3] (setting [8]) it was 98% (active); in test [3] (at 50.0 µM), 80.7% (active); in test [4] (setting [7]), 17%; in test [4] (setting [8]) it was 77% (active); in test [4] (at 50.0 µM), 67.4%. Further, the growth inhibition is 47% in test [5] (setting [7]); 96% (active) in test [5] (setting [8]); 81% (active) in test [5] (at 50.0 µM); 43% in test [6] (setting [7]); 96% (active) in test [6] (setting [8]); 75.8% (active) in test [6] (at 50.0 µM).

For `O=C(/C=C(\C(=O)c1ccccc1)N(/C(=C/C(=O)c1ccccc1)C(=O)c1ccccc1)c1ccccc1)c1ccccc1`, the growth inhibition in test [1] (setting [7]) was 2%; in test [1] (setting [8]), 30%; in test [1] (at 50.0 µM), 92.2% (active); in test [2] (setting [7]), -3%; in test [2] (setting [8]) it was 13%; in test [2] (at 50.0 µM) it was 88.8% (active). In addition, the growth inhibition is -5% in test [3] (setting [7]); 30% in test [3] (setting [8]); 90.8% (active) in test [3] (at 50.0 µM); -2% in test [4] (setting [7]); -21% in test [4] (setting [8]); 83.5% (active) in test [4] (at 50.0 µM). Also, the growth inhibition is 0% in test [5] (setting [7]); 34% in test [5] (setting [8]); 88.4% (active) in test [5] (at 50.0 µM); 0% in test [6] (setting [7]); 12% in test [6] (setting [8]); 92.7% (active) in test [6] (at 50.0 µM).

On to `O=C(O)/C=C/c1ccc2c(c1)CCCC2`, for which the growth inhibition is 0% in test [1] (setting [7]); 83% (active) in test [1] (setting [8]); 90.1% (active) in test [1] (at 50.0 µM); -8% in test [2] (setting [7]); 66% in test [2] (setting [8]); 73% (active) in test [2] (at 50.0 µM). Also, the growth inhibition is 3% in test [3] (setting [7]); 79% (active) in test [3] (setting [8]); 73.5% (active) in test [3] (at 50.0 µM); -28% in test [4] (setting [7]); 70% (active) in test [4] (setting [8]); 85.3% (active) in test [4] (at 50.0 µM). The growth inhibition in test [5] (setting [7]) is -11%; in test [5] (setting [8]) it was 70% (active); in test [5] (at 50.0 µM), 64%; in test [6] (setting [7]) it was -19%; in test [6] (setting [8]), 87% (active); in test [6] (at 50.0 µM), 62.9%.

With `CP(=O)(c1ccccc1)c1ccccc1`, the growth inhibition in test [1] (setting [7]) was -20%; in test [1] (setting [8]), -17%; in test [1] (at 50.0 µM), 12.3%; in test [2] (setting [7]), -1%; in test [2] (setting [8]) it was 5%; in test [2] (at 50.0 µM), 13.2%. In addition, the growth inhibition is -21% in test [3] (setting [7]); -14% in test [3] (setting [8]); 18.4% in test [3] (at 50.0 µM); 18% in test [4] (setting [7]); -12% in test [4] (setting [8]); 6.05% in test [4] (at 50.0 µM). For the same compound, the growth inhibition in test [5] (setting [7]) is -22%; in test [5] (setting [8]), -20%; in test [5] (at 50.0 µM), 5.05%; in test [6] (setting [7]), -24%; in test [6] (setting [8]) it was -25%; in test [6] (at 50.0 µM), 41.8%.

`COc1ccc(C2C3=C(CC(C)(C)CC3=O)Oc3cc4c(cc32)OCO4)c(OC)c1` (stereo not given): the growth inhibition in test [1] (setting [7]) was 9%; in test [1] (setting [8]), 48%; in test [1] (at 50.0 µM), 52.4%; in test [2] (setting [7]) it was 16%; in test [2] (setting [8]), 27%; in test [2] (at 50.0 µM), 65.5%. Also, the growth inhibition was 11% in test [3] (setting [7]); -17% in test [3] (setting [8]); 64.2% in test [3] (at 50.0 µM); 5% in test [4] (setting [7]); 20% in test [4] (setting [8]); 20.2% in test [4] (at 50.0 µM). The growth inhibition in test [5] (setting [7]) is 2%; in test [5] (setting [8]), 52%; in test [5] (at 50.0 µM), 45.8%; in test [6] (setting [7]), 5%; in test [6] (setting [8]) it was 14%; in test [6] (at 50.0 µM), 73% (active).

`O=C1/C(=C\c2ccc([N+](=O)[O-])o2)Oc2cc(O)ccc21`: the growth inhibition in test [1] (setting [7]) is 97% (active); in test [1] (setting [8]), 96% (active); in test [1] (at 50.0 µM), 95.2% (active); in test [2] (setting [7]), 97% (active); in test [2] (setting [8]), 97% (active); in test [2] (at 50.0 µM) it was 91.8% (active). The growth inhibition was 96% (active) in test [3] (setting [7]); 96% (active) in test [3] (setting [8]); 95.7% (active) in test [3] (at 50.0 µM); 98% (active) in test [4] (setting [7]); 98% (active) in test [4] (setting [8]); 93.6% (active) in test [4] (at 50.0 µM). Further, the growth inhibition in test [5] (setting [7]) was 75% (active); in test [5] (setting [8]), 90% (active); in test [5] (at 50.0 µM), 41.5%; in test [6] (setting [7]), 97% (active); in test [6] (setting [8]), 98% (active); in test [6] (at 50.0 µM), 95.7% (active).

Turning to `CCCCCCC(C)OC(=O)c1ccccc1C(=O)O` (stereo not given), the growth inhibition was 7% in test [1] (setting [7]); 17% in test [1] (setting [8]); 11.5% in test [1] (at 50.0 µM); -11% in test [2] (setting [7]); 10% in test [2] (setting [8]); 0.2% in test [2] (at 50.0 µM). Further, the growth inhibition in test [3] (setting [7]) is -6%; in test [3] (setting [8]), 16%; in test [3] (at 50.0 µM), 17.9%; in test [4] (setting [7]), 6%; in test [4] (setting [8]), 31%; in test [4] (at 50.0 µM), 63.5%. Further, the growth inhibition in test [5] (setting [7]) was -3%; in test [5] (setting [8]), 9%; in test [5] (at 50.0 µM), 13.3%; in test [6] (setting [7]), -13%; in test [6] (setting [8]), 12%; in test [6] (at 50.0 µM), 14.8%.
